# In PubChem BioAssay (NCATS):
# “And” between values parts separate entries of the source, which are not always exact repeats. Equal entries are not always repeated. Records with an inconclusive call do not appear. A call without a number means that no potency is given here. Unmarked numbers belong to inactive results. The source made the active and inactive calls. Calls come from the whole dose curve; as a rule, active = well fitted curve in the direction sought with a large enough effect; inconclusive = small, poorly fitted or top-dose-only effect, or another doubt; inactive = no such curve, though single readings can be large; an effect the other way counts as inactive or inconclusive.
# Tests used:
# NIH3T3 [1] = assay: Cytotoxic Profiling of Annotated Libraries Using Quantitative High-Throughput Screening (AID 1296008); details: Five cell lines viability, CellTiter-Glo ATP luminescence, 48-72 h; max response: hits give low values; note: nearly all actives have a fitted effect of over 60% in size
# Summary of the method: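 Cytotoxicity was measured as CellTiter-Glo ATP luminescence, read after 10 min at room temperature. Compound treatment of the cells lasted 48 or 72 hr at 37 degrees Celsius in a qHTS format.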
# HACAT = assay: qHTS assay to identify novel small-molecules to repurpose for Merkel cell carcinoma treatment (AID 1296009); details: MCC and control cell lines, CellTiter-Glo viability, 72 h; at 44.8 µM (top of the series) unless noted; note: nearly all actives have a fitted effect of over 60% in size; note: potency is the fitted concentration of half-maximal effect
# Summary of the method: (§1)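 Cell viability measured by CellTiter-Glo following 72 hr compound treatment at 37 degree celsius, with NPC and MIPE libraries tested in 8- and 11-point concentration series.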
# MCC-13 = assay: as above; details: MCC and control cell lines, CellTiter-Glo viability, 72 h; series mostly up to 46 µM
# Summary of the method: as §1
# MCC-26 = assay: as above; details: MCC and control cell lines, CellTiter-Glo viability, 72 h; series mostly up to 46 µM
# Summary of the method: as §1
# C33A = assay: Primary qHTS to identify gynecologic anti-cancer compounds using libraries of approved drugs and bioactive compounds (AID 1345084); details: Gynecologic cancer cell panel viability, ATPlite luminescence, 48 h; series mostly up to 57.5 µM; note: nearly all actives have a fitted effect of over 55% in size; note: potency is the fitted concentration of half-maximal effect
# Summary of the method: (§2)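 ATP-based viability (ATPlite), 1,000 cells/well, 16 h pre-incubation, 48 h compound at 37 C, 5% CO2, 15 min RT before read.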
# CAOV3 = assay: as above; details: Gynecologic cancer cell panel viability, ATPlite luminescence, 48 h; series mostly up to 57.5 µM
# Summary of the method: as §2
# CASKI = assay: as above; details: Gynecologic cancer cell panel viability, ATPlite luminescence, 48 h; series mostly up to 57.5 µM
# Summary of the method: as §2
# Es-2 = assay: as above; details: Gynecologic cancer cell panel viability, ATPlite luminescence, 48 h; series mostly up to 57.5 µM
# Summary of the method: as §2
# HeLa = assay: as above; details: Gynecologic cancer cell panel viability, ATPlite luminescence, 48 h; series mostly up to 57.5 µM
# Summary of the method: as §2
# Hek293T [2] = assay: as above; details: Gynecologic cancer cell panel viability, ATPlite luminescence, 48 h, control line for the selectivity index; series mostly up to 57.5 µM
# Summary of the method: as §2
# JEG-3 = assay: as above; details: Gynecologic cancer cell panel viability, ATPlite luminescence, 48 h; series mostly up to 57.5 µM
# Summary of the method: as §2
# OV90 = assay: as above; details: Gynecologic cancer cell panel viability, ATPlite luminescence, 48 h; series mostly up to 57.5 µM
# Summary of the method: as §2
# PA-1 = assay: as above; details: Gynecologic cancer cell panel viability, ATPlite luminescence, 48 h; series mostly up to 57.5 µM
# Summary of the method: as §2
# SKOV3 = assay: as above; details: Gynecologic cancer cell panel viability, ATPlite luminescence, 48 h; series mostly up to 57.5 µM
# Summary of the method: as §2
# HEK293T [3] = assay: qHTS assay to identify novel small-molecules to repurpose for Merkel cell carcinoma treatment (AID 1296009); details: MCC and control cell lines, CellTiter-Glo viability, 72 h; at 44.8 µM (top of the series) unless noted; note: nearly all actives have a fitted effect of over 60% in size; note: potency is the fitted concentration of half-maximal effect
# Summary of the method: as §1
# MKL-1 = assay: as above; details: MCC and control cell lines, CellTiter-Glo viability, 72 h; series mostly up to 46 µM
# Summary of the method: as §1
# MKL-2 = assay: as above; details: MCC and control cell lines, CellTiter-Glo viability, 72 h; series mostly up to 46 µM
# Summary of the method: as §1
# UISO = assay: as above; details: MCC and control cell lines, CellTiter-Glo viability, 72 h; series mostly up to 46 µM
# Summary of the method: as §1
# WaGa = assay: as above; details: MCC and control cell lines, CellTiter-Glo viability, 72 h; series mostly up to 46 µM
# Summary of the method: as §1
# NIH3T3 [4] = assay: as above; details: MCC and control cell lines, CellTiter-Glo viability, 72 h; at 44.8 µM (top of the series) unless noted
# Summary of the method: as §1
compound,measurement,setting,value
COc1ccc(CN2CCN(C(c3ccc(F)cc3)c3ccc(F)cc3)CC2)c(OC)c1OC,max response,NIH3T3 [1],1.96% and 2.43%
same,outcome,HACAT,inactive
same,Potency,MCC-13,inactive
same,Potency,MCC-26,inactive
same,Potency,C33A,inactive
same,Potency,CAOV3,inactive
same,Potency,CASKI,inactive
same,Potency,Es-2,inactive
same,Potency,HeLa,inactive
same,Potency,Hek293T [2],inactive
same,Potency,JEG-3,inactive
same,Potency,OV90,inactive
same,Potency,PA-1,inactive
same,Potency,SKOV3,inactive
CC1(C)OC[C@@H](COC(=O)CCc2ccc(OC[C@@H](O)CNCCNC(=O)N3CCOCC3)cc2)O1,max response,NIH3T3 [1],4.95%
same,outcome,HEK293T [3],inactive
same,Potency,MCC-13,inactive
same,Potency,MCC-26,inactive
same,Potency,MKL-1,inactive
same,Potency,MKL-2,inactive
same,Potency,UISO,inactive
same,Potency,WaGa,inactive
same,Potency,C33A,inactive
same,Potency,CAOV3,inactive
same,Potency,CASKI,inactive
same,Potency,Es-2,inactive
same,Potency,HeLa,inactive
same,Potency,Hek293T [2],inactive
same,Potency,JEG-3,inactive
same,Potency,OV90,inactive
same,Potency,PA-1,inactive
same,Potency,SKOV3,inactive
CC(=O)[C@H]1CC[C@H]2[C@@H]3C[C@H](C)C4=CC(=O)CC[C@]4(C)[C@H]3[C@@H](O)C[C@]12C,outcome,NIH3T3 [1],inactive
same,Potency,MCC-13,inactive
same,Potency,MCC-26,inactive
same,Potency,MKL-1,inactive
same,Potency,MKL-2,inactive
same,outcome,NIH3T3 [4],inactive
same,Potency,UISO,inactive
same,Potency,WaGa,inactive
same,Potency,C33A,inactive
same,Potency,CAOV3,inactive
same,Potency,CASKI,inactive
same,Potency,Es-2,inactive
same,Potency,HeLa,15.8 µM (active)
same,Potency,Hek293T [2],inactive
same,Potency,JEG-3,inactive
same,Potency,OV90,inactive
same,Potency,SKOV3,inactive
CN(C)CC/C=C1\c2ccccc2Sc2ccc(Cl)cc21,max response,NIH3T3 [1],-4.42%
same,outcome,HACAT,inactive
same,Potency,MCC-13,inactive
same,Potency,MCC-26,inactive
same,Potency,MKL-2,11.9 µM (active)
same,Potency,C33A,inactive
same,Potency,CAOV3,inactive
same,Potency,CASKI,inactive
same,Potency,Es-2,inactive
same,Potency,HeLa,inactive
same,Potency,Hek293T [2],inactive
same,Potency,JEG-3,inactive
same,Potency,PA-1,inactive
CC1(C)O[C@@H]2C[C@H]3[C@@H]4C[C@H](F)C5=CC(=O)CC[C@]5(C)[C@H]4[C@@H](O)C[C@]3(C)[C@]2(C(=O)CO)O1,max response,NIH3T3 [1],0.0351%
same,outcome,HEK293T [3],inactive
same,Potency,MCC-13,inactive
same,Potency,MKL-1,inactive
same,Potency,MKL-2,inactive
same,Potency,UISO,inactive
same,Potency,WaGa,inactive
same,Potency,C33A,inactive
same,Potency,CASKI,inactive
same,Potency,Es-2,inactive
same,Potency,HeLa,inactive
same,Potency,Hek293T [2],inactive
same,Potency,JEG-3,inactive
same,Potency,OV90,inactive
same,Potency,PA-1,inactive
same,Potency,SKOV3,inactive
Oc1cc(O)c2c(c1)O[C@H](c1ccc(O)c(O)c1)[C@H](O)C2,max response,NIH3T3 [1],-0.255%
same,outcome,HEK293T [3],inactive
same,Potency,MCC-13,inactive
same,Potency,MCC-26,inactive
same,Potency,MKL-1,inactive
same,Potency,MKL-2,inactive
same,Potency,UISO,inactive
same,Potency,WaGa,inactive
same,Potency,C33A,inactive
same,Potency,CAOV3,inactive
same,Potency,CASKI,inactive
same,Potency,Es-2,inactive
same,Potency,HeLa,inactive
same,Potency,Hek293T [2],inactive
same,Potency,JEG-3,inactive
same,Potency,OV90,inactive
same,Potency,PA-1,inactive
same,Potency,SKOV3,inactive
CC(C)(C(=O)c1cccnc1)c1cccnc1,outcome,NIH3T3 [1],inactive
same,outcome,HEK293T [3],inactive
same,Potency,MCC-13,inactive
same,Potency,MCC-26,inactive
same,Potency,MKL-1,inactive
same,Potency,MKL-2,inactive
same,outcome,NIH3T3 [4],inactive
same,Potency,UISO,inactive
same,Potency,WaGa,inactive
same,Potency,C33A,inactive
same,Potency,CAOV3,inactive
same,Potency,CASKI,inactive
same,Potency,Es-2,inactive
same,Potency,HeLa,inactive
same,Potency,Hek293T [2],inactive
same,Potency,OV90,inactive
same,Potency,PA-1,inactive
same,Potency,SKOV3,inactive
CCC(C(=O)OCCN(CC)CC)c1ccccc1 (stereo unspecified),max response,NIH3T3 [1],-17.3%
same,outcome,HACAT,inactive
same,Potency,MCC-13,inactive
same,Potency,MKL-1,inactive
same,Potency,MKL-2,inactive
same,Potency,UISO,inactive
same,Potency,WaGa,inactive
same,Potency,C33A,inactive
same,Potency,CAOV3,inactive
same,Potency,CASKI,inactive
same,Potency,Es-2,inactive
same,Potency,HeLa,inactive
same,Potency,Hek293T [2],inactive
same,Potency,OV90,inactive
same,Potency,PA-1,inactive
same,Potency,SKOV3,inactive
CCCC(=O)O[C@]1(C(=O)CO)CC[C@H]2[C@@H]3CCC4=CC(=O)CC[C@]4(C)[C@H]3[C@@H](O)C[C@@]21C,max response,NIH3T3 [1],-4.28%
same,outcome,HEK293T [3],inactive
same,Potency,MCC-13,inactive
same,Potency,MCC-26,inactive
same,Potency,MKL-1,inactive
same,Potency,MKL-2,inactive
same,Potency,UISO,inactive
same,Potency,WaGa,inactive
same,Potency,C33A,inactive
same,Potency,CAOV3,3.55 µM (active)
same,Potency,CASKI,inactive
same,Potency,Es-2,inactive
same,Potency,HeLa,inactive
same,Potency,Hek293T [2],inactive
same,Potency,JEG-3,inactive
same,Potency,OV90,inactive
same,Potency,PA-1,inactive
same,Potency,SKOV3,inactive
NC[C@H]1O[C@H](O[C@H]2[C@H](O)[C@@H](O[C@H]3O[C@H](CO)[C@@H](O)[C@H](N)[C@H]3O)[C@H](N)C[C@@H]2N)[C@H](N)[C@@H](O)[C@@H]1O,max response,NIH3T3 [1],1.61%
same,outcome,HACAT,inactive [at 17.4 µM]
same,Potency,MCC-13,inactive
same,Potency,MKL-1,inactive
same,Potency,MKL-2,inactive
same,Potency,UISO,inactive
same,Potency,WaGa,inactive
same,Potency,C33A,inactive
same,Potency,CAOV3,inactive
same,Potency,CASKI,inactive
same,Potency,Es-2,inactive
same,Potency,HeLa,inactive
same,Potency,Hek293T [2],inactive
same,Potency,JEG-3,inactive
same,Potency,OV90,inactive
same,Potency,PA-1,inactive
same,Potency,SKOV3,inactive
CCC(=O)c1c(O)cc(O)cc1O,max response,NIH3T3 [1],0.801%
same,outcome,HEK293T [3],inactive
same,Potency,MCC-13,inactive
same,Potency,MCC-26,inactive
same,Potency,MKL-1,inactive
same,Potency,MKL-2,inactive
same,Potency,UISO,inactive
same,Potency,WaGa,inactive
same,Potency,C33A,inactive
same,Potency,CAOV3,inactive
same,Potency,CASKI,inactive
same,Potency,Es-2,inactive
same,Potency,HeLa,inactive
same,Potency,Hek293T [2],inactive
same,Potency,JEG-3,inactive
same,Potency,OV90,inactive
same,Potency,PA-1,inactive
same,Potency,SKOV3,inactive
COc1cc2c(cc1OC)[C@@H]1CC(=O)[C@@H](CC(C)C)CN1CC2,outcome,NIH3T3 [1],inactive
same,Potency,MCC-13,inactive
same,Potency,MCC-26,inactive
same,Potency,MKL-1,inactive
same,Potency,MKL-2,inactive
same,outcome,NIH3T3 [4],inactive
same,Potency,UISO,inactive
same,Potency,WaGa,inactive
same,Potency,C33A,inactive
same,Potency,CAOV3,inactive
same,Potency,CASKI,inactive
same,Potency,Es-2,inactive
same,Potency,HeLa,inactive
same,Potency,Hek293T [2],inactive
same,Potency,JEG-3,inactive
same,Potency,OV90,inactive
same,Potency,PA-1,inactive
same,Potency,SKOV3,inactive
